Reference: PubChem BioAssay

Test: fission yeast growth modulation, primary screen, strain 972, OD600, 24 h, no modulator (AID 1090);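 also: basal condition with compound alone and no growth modifier present; test concentration not given here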
Conditions: S. pombe 972 growth, higher = more signal, called active from +8 up or from −8 down

z-score, inactive:
Cc1ccc(NN2C(C(O)c3c(F)cccc3Cl)C=CC3C(=O)N(C4CCCCC4)C(=O)C32)cc1 (stereo not given) -0.362
CC(C)N1C(=O)C[C@@](C(=O)O)(c2ccc([N+](=O)[O-])cc2)[C@H]1c1ccc(CO)cc1 -0.996
CCCN1C(=O)[C@@]2(Cc3ccccc31)N=C(c1ccc(OCCCO)cc1)O[C@H]2c1ccccc1 -7.39
C=CCN1C(=O)[C@]2(CCS(=O)(=O)c3ccccc3)N=C(c3ccc(OCCCO)cc3)O[C@@H]2c2ccccc21 -1.16
C=CC[C@@]1(C(=O)NCCCOC)N=C(c2ccc(OCCCO)cc2)O[C@@H]1c1ccccc1 -1.61
COC(=O)c1c(CC[C@@H](CO)NC(=O)N2CCC[C@H]2Cn2cc(C3(O)CCCCC3)nn2)oc(C(C)=O)c1C(=O)OC -0.154
COCC(=C=CC[C@H](O)c1ccc(OCCO)cc1)CCO -0.406
C=CCNC(=O)[C@@H]1[C@H]2C(=O)O[C@H](c3ccccc3)[C@H](c3ccccc3)N2[C@H](c2ccccc2OCCO)[C@@]12C(=O)N(C(=O)OCCOC)c1ccc(C#CC3(O)CCCCCC3)cc12 -0.0365
COc1ccc([Si](C)(C)[C@@H]2[C@@H](CCO)O[C@]3(C(=O)N(Cc4ccccc4)c4ccc(N5C(=O)c6cccc7cccc5c67)cc43)[C@H]2C)cc1 1.97
C=CC[C@]1(C(=O)N2CCCCC2)N=C(c2ccc(OCCCO)cc2)O[C@H]1c1ccccc1CN=[N+]=[N-] -0.442
